# About 7,900 targets were measured; listed, in parts, are those with a hit and a random draw of the rest. About 0.6% of all pairs of compound and target were hits. A number with no mark means an inactive call.
# Key:
# Assay in all cases: log2 fold change, soluble protein after heating vs DMSO (PISA); higher = thermal stabilisation; K562 cells, 10 uM, 30 min; active = over 0.2 and 3.5 SD of the protein, either way, in both replicates (recomputed)
# [1] = compound: COC1=CC=C(C=C1)CN2C=CC3=C2C=C(C=C3)C(=O)NO
# Outline: (§1)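 Quantification of soluble protein used TMTpro 16plex LC-MS/MS, with channel sums equalised. Samples were the supernatant after 21,000xg for 90 min of pooled aliquots from K562 cells (2×10^6 cells/mL) treated with 10 μM compound for 30 min, heated for 3 min over 48°C-58°C, and extracted in PBS with 0.5% NP-40 at 4°C. Values, from duplicates, describe thermal stability against control samples on a log2 fold-change scale.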
# [2] = compound: CON(C)C(=O)N1N=C(c2cc(F)ccc2F)S[C@@]1(CCCN)c1ccccc1 [filanesib]
# Outline: as §1
# [3] = compound: CO[C@H]1C[C@@H]2CC[C@@H](C)[C@@](O)(O2)C(=O)C(=O)N2CCCC[C@H]2C(=O)O[C@H]([C@H](C)C[C@@H]2CC[C@H](n3cnnn3)[C@H](OC)C2)CC(=O)[C@H](C)/C=C(\C)[C@@H](O)[C@@H](OC)C(=O)[C@H](C)C[C@H](C)/C=C/C=C/C=C/1C [zotarolimus]
# Outline: as §1
# [4] = compound: COc1cc(C(=O)O)ccc1NC(=O)[C@@H]1N[C@@H](CC(C)(C)C)[C@](C#N)(c2ccc(Cl)cc2F)[C@H]1c1cccc(Cl)c1F [idasanutlin]
# Outline: as §1
# [5] = compound: COc1cc(Nc2ncc3c(n2)-c2ccc(Cl)cc2C(c2c(F)cccc2OC)=NC3)ccc1C(=O)O [alisertib]
# Outline: as §1
# [6] = compound: COc1cccc2cc(-c3nc([C@H]4CC[C@H](C(=O)O)CC4)n4ncnc(N)c34)[nH]c12
# Outline: as §1
# [7] = compound: CS(=O)(=O)N1CCN(Cc2cc3nc(-c4cccc5[nH]ncc45)nc(N4CCOCC4)c3s2)CC1 [pictilisib]
# Outline: as §1
# [8] = compound: COc1cc2nc(-c3cc(F)ccc3O)nc(N[C@@H]3CNC[C@H]3C(C)(C)O)c2cc1OC
# Outline: as §1
# [9] = compound: COc1cc2ncnc(Nc3ccc(F)c(Cl)c3)c2cc1OCCCN1CCOCC1 [gefitinib]
# Outline: as §1
# [10] = compound: CS(=O)(=O)CCNCc1ccc(-c2ccc3ncnc(Nc4ccc(OCc5cccc(F)c5)c(Cl)c4)c3c2)o1 [lapatinib]
# Outline: as §1
# Chain of UniProt Q5JUR7 (Q5JUR7 whole entry, looked up): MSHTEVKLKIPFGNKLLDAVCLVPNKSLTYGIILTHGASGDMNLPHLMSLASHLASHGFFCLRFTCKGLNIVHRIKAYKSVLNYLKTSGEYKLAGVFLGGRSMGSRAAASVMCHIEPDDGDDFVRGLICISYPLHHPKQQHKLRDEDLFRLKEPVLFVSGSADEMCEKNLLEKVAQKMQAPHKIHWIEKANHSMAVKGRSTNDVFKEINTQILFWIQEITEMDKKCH
# Chain of UniProt Q93075 (Q93075 whole entry, looked up): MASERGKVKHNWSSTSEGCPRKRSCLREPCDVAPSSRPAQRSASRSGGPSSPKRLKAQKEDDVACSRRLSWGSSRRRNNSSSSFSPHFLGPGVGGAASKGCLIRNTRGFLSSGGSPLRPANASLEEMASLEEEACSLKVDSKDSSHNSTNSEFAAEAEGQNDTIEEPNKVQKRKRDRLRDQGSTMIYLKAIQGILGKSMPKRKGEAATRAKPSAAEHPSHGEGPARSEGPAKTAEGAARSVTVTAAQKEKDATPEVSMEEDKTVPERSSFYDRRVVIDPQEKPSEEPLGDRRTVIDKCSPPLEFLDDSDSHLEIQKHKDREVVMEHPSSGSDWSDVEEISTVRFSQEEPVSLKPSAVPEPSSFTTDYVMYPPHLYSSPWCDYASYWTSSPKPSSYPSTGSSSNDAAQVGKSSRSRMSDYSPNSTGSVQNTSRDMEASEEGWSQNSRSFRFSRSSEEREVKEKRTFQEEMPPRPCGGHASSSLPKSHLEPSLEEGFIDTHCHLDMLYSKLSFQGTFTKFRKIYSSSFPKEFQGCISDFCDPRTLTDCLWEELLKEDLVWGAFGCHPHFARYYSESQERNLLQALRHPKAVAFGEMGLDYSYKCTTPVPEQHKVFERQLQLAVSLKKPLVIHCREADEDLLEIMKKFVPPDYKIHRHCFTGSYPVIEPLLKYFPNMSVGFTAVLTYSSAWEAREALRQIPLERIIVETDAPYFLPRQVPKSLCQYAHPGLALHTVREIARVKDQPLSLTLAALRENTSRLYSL
# Chain of UniProt Q13428 (Q13428 whole entry, looked up): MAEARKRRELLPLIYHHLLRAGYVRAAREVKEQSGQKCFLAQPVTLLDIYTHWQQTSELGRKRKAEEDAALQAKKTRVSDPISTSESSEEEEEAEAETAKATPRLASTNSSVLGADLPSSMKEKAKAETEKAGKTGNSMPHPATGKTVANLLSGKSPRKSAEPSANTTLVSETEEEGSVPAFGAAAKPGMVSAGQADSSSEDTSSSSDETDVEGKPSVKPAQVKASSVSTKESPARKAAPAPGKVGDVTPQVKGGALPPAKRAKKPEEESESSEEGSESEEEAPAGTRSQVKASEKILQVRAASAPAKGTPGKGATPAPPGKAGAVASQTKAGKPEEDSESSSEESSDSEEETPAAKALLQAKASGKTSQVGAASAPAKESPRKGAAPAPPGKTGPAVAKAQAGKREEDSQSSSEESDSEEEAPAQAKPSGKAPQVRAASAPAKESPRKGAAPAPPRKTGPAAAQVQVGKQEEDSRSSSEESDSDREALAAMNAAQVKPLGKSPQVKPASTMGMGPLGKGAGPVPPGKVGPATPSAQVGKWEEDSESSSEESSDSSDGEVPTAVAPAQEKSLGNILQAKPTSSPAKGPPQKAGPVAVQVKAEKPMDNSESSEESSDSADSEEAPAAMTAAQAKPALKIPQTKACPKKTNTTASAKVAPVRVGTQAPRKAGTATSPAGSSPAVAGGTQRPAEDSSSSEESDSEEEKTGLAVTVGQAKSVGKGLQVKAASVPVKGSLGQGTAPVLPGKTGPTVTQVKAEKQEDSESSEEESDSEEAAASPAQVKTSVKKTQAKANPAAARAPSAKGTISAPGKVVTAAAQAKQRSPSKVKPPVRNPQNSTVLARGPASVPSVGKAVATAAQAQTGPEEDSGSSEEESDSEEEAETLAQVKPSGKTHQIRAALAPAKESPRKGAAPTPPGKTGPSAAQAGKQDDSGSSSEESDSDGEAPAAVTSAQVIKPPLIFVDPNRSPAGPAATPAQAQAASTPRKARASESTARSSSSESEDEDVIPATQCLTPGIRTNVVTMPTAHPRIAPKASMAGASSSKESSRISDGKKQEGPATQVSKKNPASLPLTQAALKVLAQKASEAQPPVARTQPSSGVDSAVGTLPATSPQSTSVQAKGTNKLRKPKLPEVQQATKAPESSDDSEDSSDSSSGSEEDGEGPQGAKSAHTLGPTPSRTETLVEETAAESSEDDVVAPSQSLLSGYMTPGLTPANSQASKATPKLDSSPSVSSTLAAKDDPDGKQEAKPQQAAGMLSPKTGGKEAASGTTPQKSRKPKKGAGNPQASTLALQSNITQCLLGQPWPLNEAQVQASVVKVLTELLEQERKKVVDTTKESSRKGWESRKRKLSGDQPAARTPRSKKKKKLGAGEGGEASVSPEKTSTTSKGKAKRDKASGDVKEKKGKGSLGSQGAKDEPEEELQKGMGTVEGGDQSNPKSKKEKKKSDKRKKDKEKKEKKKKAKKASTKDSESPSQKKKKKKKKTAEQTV
# Chain of UniProt Q9Y5J6 (Q9Y5J6 whole entry, looked up): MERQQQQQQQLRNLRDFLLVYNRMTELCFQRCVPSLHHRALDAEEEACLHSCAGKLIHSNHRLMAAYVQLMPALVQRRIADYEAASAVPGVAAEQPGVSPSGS
# Chain of UniProt Q12824 (Q12824 whole entry, looked up): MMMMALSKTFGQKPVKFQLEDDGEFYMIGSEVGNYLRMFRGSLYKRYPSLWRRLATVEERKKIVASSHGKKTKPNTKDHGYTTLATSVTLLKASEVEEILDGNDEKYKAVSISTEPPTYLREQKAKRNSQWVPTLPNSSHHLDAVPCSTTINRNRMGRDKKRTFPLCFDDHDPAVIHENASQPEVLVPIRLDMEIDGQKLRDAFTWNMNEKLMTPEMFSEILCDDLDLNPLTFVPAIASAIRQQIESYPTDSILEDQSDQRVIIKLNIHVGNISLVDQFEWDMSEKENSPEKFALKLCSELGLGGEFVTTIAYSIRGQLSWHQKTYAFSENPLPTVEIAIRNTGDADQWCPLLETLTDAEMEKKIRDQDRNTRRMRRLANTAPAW
# Chain of UniProt Q5VWP2 (Q5VWP2 whole entry, looked up): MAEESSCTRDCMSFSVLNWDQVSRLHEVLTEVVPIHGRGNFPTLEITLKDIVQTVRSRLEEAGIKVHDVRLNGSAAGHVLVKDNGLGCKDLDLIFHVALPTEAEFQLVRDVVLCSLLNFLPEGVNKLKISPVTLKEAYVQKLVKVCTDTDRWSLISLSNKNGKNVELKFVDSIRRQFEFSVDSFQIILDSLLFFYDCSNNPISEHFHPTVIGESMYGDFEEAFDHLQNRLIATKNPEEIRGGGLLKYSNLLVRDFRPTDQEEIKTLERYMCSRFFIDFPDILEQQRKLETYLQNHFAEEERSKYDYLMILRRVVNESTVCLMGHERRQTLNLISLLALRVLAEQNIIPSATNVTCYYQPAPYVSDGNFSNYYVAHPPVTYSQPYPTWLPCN
# Chain of UniProt P20226 (P20226 whole entry, looked up): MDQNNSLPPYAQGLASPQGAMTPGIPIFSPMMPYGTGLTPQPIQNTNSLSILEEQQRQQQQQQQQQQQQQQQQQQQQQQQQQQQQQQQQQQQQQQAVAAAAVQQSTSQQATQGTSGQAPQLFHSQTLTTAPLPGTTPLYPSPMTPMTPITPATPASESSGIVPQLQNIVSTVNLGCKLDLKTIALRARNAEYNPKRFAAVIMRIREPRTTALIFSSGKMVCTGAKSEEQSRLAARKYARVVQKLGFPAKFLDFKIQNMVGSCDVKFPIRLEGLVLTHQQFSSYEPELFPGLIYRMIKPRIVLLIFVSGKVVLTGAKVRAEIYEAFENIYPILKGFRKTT
# Chain of UniProt O60749 (O60749 whole entry, looked up): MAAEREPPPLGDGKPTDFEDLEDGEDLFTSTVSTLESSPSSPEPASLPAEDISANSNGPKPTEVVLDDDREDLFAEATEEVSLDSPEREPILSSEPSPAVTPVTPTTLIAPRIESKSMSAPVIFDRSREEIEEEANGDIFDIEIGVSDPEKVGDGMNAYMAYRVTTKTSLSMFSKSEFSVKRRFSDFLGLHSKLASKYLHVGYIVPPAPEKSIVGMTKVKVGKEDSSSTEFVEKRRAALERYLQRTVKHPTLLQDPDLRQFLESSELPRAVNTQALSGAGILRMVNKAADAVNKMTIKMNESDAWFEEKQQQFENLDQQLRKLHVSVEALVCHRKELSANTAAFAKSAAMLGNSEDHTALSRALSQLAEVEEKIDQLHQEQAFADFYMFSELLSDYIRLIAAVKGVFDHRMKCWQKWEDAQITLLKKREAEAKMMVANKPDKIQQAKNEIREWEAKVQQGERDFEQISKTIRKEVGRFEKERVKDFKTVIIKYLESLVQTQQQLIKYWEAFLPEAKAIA
# Chain of UniProt Q6J4K2 (Q6J4K2 whole entry, looked up): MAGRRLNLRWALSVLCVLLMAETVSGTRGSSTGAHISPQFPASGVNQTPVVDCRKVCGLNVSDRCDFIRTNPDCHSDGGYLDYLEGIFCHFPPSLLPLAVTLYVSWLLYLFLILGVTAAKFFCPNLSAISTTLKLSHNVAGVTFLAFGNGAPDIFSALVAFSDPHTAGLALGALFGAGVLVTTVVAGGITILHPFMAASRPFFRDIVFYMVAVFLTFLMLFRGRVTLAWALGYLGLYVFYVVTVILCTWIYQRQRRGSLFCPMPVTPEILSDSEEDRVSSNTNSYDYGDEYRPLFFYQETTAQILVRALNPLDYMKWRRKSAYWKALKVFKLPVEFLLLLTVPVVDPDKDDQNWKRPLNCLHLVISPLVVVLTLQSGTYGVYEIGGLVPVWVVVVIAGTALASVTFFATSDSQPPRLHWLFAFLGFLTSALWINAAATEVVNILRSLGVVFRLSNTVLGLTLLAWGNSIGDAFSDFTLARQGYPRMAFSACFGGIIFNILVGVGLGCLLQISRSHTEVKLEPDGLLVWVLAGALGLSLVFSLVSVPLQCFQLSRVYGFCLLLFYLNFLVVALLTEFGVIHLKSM
# Chain of UniProt Q9H4I9 (Q9H4I9 whole entry, looked up): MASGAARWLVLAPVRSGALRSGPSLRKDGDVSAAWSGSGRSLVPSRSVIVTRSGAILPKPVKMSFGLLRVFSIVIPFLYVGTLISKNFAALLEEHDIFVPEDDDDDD
Target,log2 fold change [1],log2 fold change [2],log2 fold change [3],log2 fold change [4],log2 fold change [5],log2 fold change [6],log2 fold change [7],log2 fold change [8],log2 fold change [9],log2 fold change [10]
SMDT1 (UniProt Q9H4I9),-0.053,-0.39 (active),-0.014,-0.087,-0.058,0.014,0.095,–,–,–
SMARCB1 (UniProt Q12824),-0.116,0.026,0.136,–,–,–,0.424,–,–,–
TACC2 (UniProt O95359),–,-0.107,-0.003,-0.042,0.1,0.011,0.046,0.01,-0.027,0.011
TK1 (UniProt K7ERV3),–,0.005,-0.034,-0.075,0.121,0,0.102,-0.107,0.026,-0.107
SNX2 isoform 2 (UniProt O60749),0.258,-0.234,0.022,-0.054,–,–,–,0.462,–,0.041
SSB (UniProt E7ERC4),–,–,–,–,0.494,-0.37,-0.086,–,–,–
TATDN2 (UniProt Q93075),-0.011,0.002,0.006,0.012,–,–,-0.016,-0.015,-0.037,0.021
SLC35B1 isoform 2 (UniProt P78383),-0.106,-0.037,-0.005,–,-0.232,0.129,–,–,-0.022,–
TMBIM1 (UniProt Q969X1),–,-0.161,-0.117,0.013,-0.018,0.088,0.138,-0.254,-0.004,0.172
SRCAP (UniProt Q6ZRS2),-0.083,0.097,-0.02,–,-0.091,0.062,0.015,-0.067,0.198,0.049
SREBF1 isoform 4 (UniProt P36956),-0.089,–,–,–,-0.014,0.098,–,–,–,–
SYK (UniProt P43405),0.085,–,0.066,0.25,–,–,–,0.204,–,0.06
TC2N (UniProt Q8N9U0),–,–,–,-0.003,0.012,0.127,–,–,-0.066,–
TDP1 (UniProt Q9NUW8),–,–,-0.015,–,–,–,–,–,–,–
SLC8B1 (UniProt Q6J4K2),0.044,–,-0.097,-0.034,–,–,0.016,0.132,–,0.066
TIMM10B (UniProt Q9Y5J6),–,-0.068,0.023,0.009,-0.205,0.143,-0.126,0.048,0.022,-0.248
TCOF1 isoform 3 (UniProt Q13428),–,-0.152,–,–,–,–,0.188,–,–,–
SPIRE1 (UniProt Q08AE8),-0.509 (active),–,-0.051,-0.023,-0.033,0.049,0.188,–,-0.013,–
TCOF1 isoform 6 (UniProt Q13428),-0.318,-0.087,-0.062,–,-0.263,-0.105,–,–,0.028,–
TENT5C (UniProt Q5VWP2),-0.133,0.049,-0.56 (active),–,0,-0.021,0.168,0.075,0.002,-0.092
SNRK (UniProt Q9NRH2),0.15,0.158,–,–,–,–,–,0.84 (active),–,0.016
SLC39A1 (UniProt Q9NY26),–,–,-0.15,–,–,–,-0.053,–,–,–
TEX30 (UniProt Q5JUR7),-0.063,–,0.031,-0.02,0.029,0.031,0.057,0.07,-0.079,-0.029
TAOK2 (UniProt Q9UL54),0.189,–,–,–,0.107,0.003,0.003,-0.02,-0.095,0.022
TBP (UniProt P20226),-0.014,–,-0.1,-0.076,0.148,0.081,–,0.072,0.044,0.023
SLC35F6 (UniProt Q8N357),–,-0.001,0.016,0.02,-0.052,0.037,–,0.033,0,-0.076

# From the supplement of paper PMC10849652
